These results are taken from PubChem BioAssay AID1236 (Emory University Molecular Libraries Screening Center, 2008).

As usually defined, the inhibition is the relative decrease from the control value, in per cent.

The campaign covered roughly 220,000 compounds. About 800 (0.36%) were called active. The sample holds actives, similar compounds and a random draw of the others, so the mix is not that of the screen. Unmarked numbers belong to inactive results.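 Rule for the calls: active = inhibition above about 50% (limit read from the data); inactive = the rest.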

In this assay the test system is calpain II (m-calpain), Sus scrofa. In words: m-calpain protease activity blockers – biochemical, fluorogenic peptide substrate, 1536-well, primary screen (AID 1236). The settings on record: purified calpain II, 30 min, at 16 µM, active compounds read high.
As for `S=c1[nH]nc(-c2cccs2)n1/N=C/c1cn(-c2ccccc2)nc1-c1ccc(Cl)cc1`, the inhibition is -33.4%.

`CCOc1ccc(/C=N/OCC(=O)NCc2cccs2)cc1`: the inhibition was 3.21%.

`Fc1c(F)c(C(F)(F)F)c(F)c(F)c1N1CCN(c2ccc3nnc(C(F)(F)F)n3n2)CC1`: the inhibition is 58.9% (active).

As to `CC(C)Cc1nnc(NC(=O)CCC(=O)Nc2ccc3cn[nH]c3c2)s1`, the inhibition is -10.5%.

As to `Cc1nc(-c2ccccc2)sc1C(=O)/C=C/c1ccccc1`, the inhibition is -0.94%.

In the case of `CC1(C)OC(=O)C(=CSc2ccc(C(C)(C)C)cc2)C(=O)O1`, the inhibition is -10.7%.

As to `CSCc1cc(N2CCOCC2)nc(SCc2ccc(Cl)cc2Cl)n1`, the inhibition is 53.9% (active).

On to `S=c1[nH]nc(Nc2ccccc2)s1`, for which the inhibition was 31.7%.

`C/C(=N\NC(=S)NC(C)C)c1ccc(C(C)(C)C)cc1`: the inhibition was 6.32%.

Regarding `CC1CN/C(=C\C(=O)c2ccc(Br)cc2)C(=O)N1` (stereo unspecified), the inhibition is 14.4%.

As to `Clc1ccc(-c2nnc(SCc3nc4ccccc4s3)o2)cc1`, the inhibition is 8.94%.

For `O=C(CSc1ccc(C(F)(F)F)cc1[N+](=O)[O-])NCCOc1ccccc1`, the inhibition was -9.45%.

`O=C(NC(=S)Nc1ccc(NC(=O)c2cccs2)cc1)c1ccc([N+](=O)[O-])cc1`: the inhibition is 9.92%.

On to `CCOc1cc(/C=N/O)cc(Br)c1OC`, for which the inhibition was 2.94%.

As for `Cc1cc(C)c2nc(-c3cccnc3)cc(C(=O)Nc3ccc(S(=O)(=O)Nc4onc(C)c4C)cc3)c2c1`, the inhibition is 55.4% (active).

As to `COc1ccc(CN2CCN(Cc3cn(C)nc3-c3ccccc3)CC2CCO)c(C)c1C` (stereo unspecified), the inhibition was -24.9%.

`COc1ccc(OCC(=O)NNC(=O)c2ccc(-c3ccccc3)cc2)cc1`: the inhibition was -4.48%.

On to `CCOc1c(Cl)cc(/C=N/O)cc1OC`, for which the inhibition is -1.32%.

With `FC(F)(F)c1nnc2ccc(N3CCN(c4ccccc4)CC3)nn12`, the inhibition was 8.02%.

With `CCOc1cc(/C=N/NC(=O)OC)ccc1OCCSc1ccc(Cl)cc1`, the inhibition was -7.99%.

Take `O=C(NC(=S)Nc1cccc2c(O)cccc12)c1cccc(Br)c1`: the inhibition is -4.46%.

As for `CCCCCn1c(=O)c(C(=O)OCC)c(Cl)c2ccccc21`, the inhibition was -1.97%.

With `CC(O)C(NS(=O)(=O)c1ccc(Cl)cc1)C(=O)OCc1cc([N+](=O)[O-])cc2c1OCOC2` (stereo unspecified), the inhibition is -6.26%.

With `COC(=O)c1sccc1NC(=O)CC1C(=O)NCCN1C(=O)Nc1ccc(F)cc1F` (stereo unspecified), the inhibition is -15.5%.

As for `O=C(Cn1cncn1)N/N=C/c1c2ccccc2cc2ccccc12`, the inhibition is -113%.

Turning to `N=c1oc2ccccc2cc1C(=O)N/N=C/c1ccccc1`, the inhibition is 14.5%.

`CSCc1cc(N(C)C)nc(SCc2ccc(Cl)cc2Cl)n1`: the inhibition was 8.94%.

As for `O=C(Oc1cccnc1)c1cc2ccccc2oc1=O`, the inhibition is -6.4%.

`CC(C)CNC(=S)NC(=O)c1ccc(Cl)cc1`: the inhibition is 11.4%.

As for `CC(=O)c1ccc(NC(=S)N(Cc2ccccc2)C(C)C2CC2)cc1` (stereo unspecified), the inhibition was 69.5% (active).

On to `COc1ccc(OCC(=O)NNC(=O)c2cccc(C)c2)cc1`, for which the inhibition is 1.17%.

With `O=C(c1ccccc1)N1CCN(c2ccc([N+](=O)[O-])c(NCc3ccco3)c2)CC1`, the inhibition is 54.3% (active).

On to `Cc1ccc(Cl)cc1-c1ccc(/C=N/n2cnnc2)o1`, for which the inhibition was 4.96%.

With `COc1ccc(OC)c2[nH]c(=O)c(CCNC(=O)C(=O)c3c[nH]c4ccccc34)cc12`, the inhibition was -38.9%.

Regarding `O=C(COc1ccc(S(=O)(=O)N2CCCCC2)cc1)NCc1ccccn1`, the inhibition is -4.04%.

Take `Cc1cc(C(=O)OCC(=O)c2c(N)n(C)c(=O)n(C)c2=O)c(C)o1`: the inhibition was 32.4%.

Turning to `CC1=NN(c2ccccc2)C(=O)C1C(=O)c1ccc([N+](=O)[O-])cc1` (stereo unspecified), the inhibition is 2.01%.

Regarding `Cn1c(N)c(C(=O)COC(=O)c2cnc(Cl)c(Cl)c2)c(=O)n(C)c1=O`, the inhibition was 69% (active).

Regarding `COc1cc2sc(C)nc2cc1C`, the inhibition is 2.42%.

Regarding `N#Cc1ccc(N2Cc3ccccc3/C2=N/C(=O)Nc2ccc(Cl)cc2)cc1`, the inhibition was -5.24%.

Turning to `Cc1cc(-c2ccc(/C=N/n3cnnc3)o2)c([N+](=O)[O-])cc1C`, the inhibition was 34.4%.

For the compound `Cc1csc(NC(=O)c2ccc(-c3ccc(Cl)cc3Cl)o2)n1`, the inhibition was -95.3%.

On to `Cc1cc(C(=O)CCl)c(C)n1CC1COc2ccccc2O1` (stereo unspecified), for which the inhibition was -16.6%.

For `Cc1nc(-c2ccc(Cl)cc2)sc1C(=O)CBr`, the inhibition was 27.7%.

Take `CC1(C)CCSC(/C=C/c2ccccc2)=N1`: the inhibition is -19.7%.

As to `O=C(Oc1cccc(NC2=NS(=O)(=O)c3ccccc32)c1)c1ccncc1`, the inhibition is -20.9%.

In the case of `COCCN(Cc1cc2cc3c(cc2nc1Cl)OCO3)C(=O)c1cccc(C)c1`, the inhibition is 24.9%.

For the compound `O=C(Nc1nnc(C2CC2)s1)c1ccccn1`, the inhibition was -3.35%.

For the compound `CCN(CCCNC(=O)CCn1c(=O)[nH]c2ccsc2c1=O)c1ccccc1`, the inhibition is 64.7% (active).

`CCC(C(=O)OCC(=O)Nc1ccccc1-c1ccccc1)c1ccccc1` (stereo unspecified): the inhibition was 56.9% (active).

As for `CCn1c(SCC(=O)Nc2ccc(S(=O)(=O)Nc3onc(C)c3C)cc2)nnc1-c1ccccc1`, the inhibition was -78.3%.

Consider `COc1cccc2cc(S(=O)(=O)c3ccc(C)cc3)/c(=N/NS(=O)(=O)c3ccc(C)cc3)oc12`, for which the inhibition was -24.9%.

As to `CO/N=C/c1ccc(N2CCN(C(=O)c3cccc(Cl)c3)CC2)c([N+](=O)[O-])c1`, the inhibition is 53.5% (active).

As to `COc1cc(S(=O)(=O)N(Cc2cccs2)C2CC2)ccc1-n1cnnn1`, the inhibition is 26%.

As to `CCOC(=O)Nc1ccc(S(=O)(=O)N(C)C(C)C)cc1`, the inhibition is -5.03%.

Turning to `NNC(=O)c1cccc(COCC(F)(F)C(F)F)c1`, the inhibition was 20.4%.

In the case of `O=C(c1ccc2c(c1)OCO2)N1CCN(C(=O)c2ccco2)CC1`, the inhibition is 14.3%.

Regarding `O=c1cc(O)c(-c2cccc(C(F)(F)F)c2)c(Cl)[nH]1`, the inhibition is 27.3%.

As for `Nc1cc(C(F)(F)F)ccc1N1CCOCC1`, the inhibition is -2.56%.

Take `O=C(Nc1ccc2c(c1)CCC2)c1cccc(S(=O)(=O)N2CCN(c3ccc(F)cc3)CC2)c1`: the inhibition was -32.9%.

In the case of `O=C(COC(=O)c1ccc(Cl)nc1)NCc1cccs1`, the inhibition is 13.2%.
